21 compounds from PubChem BioAssay (Tox21) can be followed below.

Inconclusive results are not listed. Where a call stands in place of a potency, no number is given. Some structures have more than one record in an assay (separate samples or runs), and their calls can disagree. Active and inactive are the calls of the source. Calls come from the whole dose curve; as a rule, active = well fitted cell-killing curve with a large enough effect in the repeat runs; inconclusive = weak or mixed curves, or effect the other way; inactive = flat fitted curve, though single readings scatter.
Potency is the fitted concentration of half-maximal effect.

The test in a line: qHTS assay to identify small molecule agonists of the TGF-beta/Smad signaling pathway - cell viability counter screen (AID 1346829). Note: nearly all actives have a fitted effect of over 45% in size. The conditions noted are these: SBE-bla HEK293T viability, CellTiter-Glo luminescence, 5 h; series mostly up to 76.8 µM. An outline of the steps:
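SBE-bla HEK 293T cells plated overnight, compound exposure 5 hr at 37 C. Viability read in the same wells by CellTiter-Glo luminescence after 30 min at room temperature, following the beta-lactamase read.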
For `Nc1cc(Cl)c([N+](=O)[O-])cc1O`, the Potency entry was “inactive”.

As to `CCC1(c2cnc[nH]2)Cc2ccccc2C1`, the Potency entry was “inactive”.

Take `C1CC(COCC2CO2)CCC1COCC1CO1` (stereo unspecified): the Potency result is “inactive”.

As for `C=CC(C)C#N` (stereo unspecified), the Potency result was “inactive”.

On to `CC(C)N=C(N)/N=C(\N)Nc1ccc(Cl)cc1`, for which the Potency entry is “inactive”.

On to `Clc1ccccc1CN1CCc2sccc2C1`, for which the Potency entry is “inactive”.

`CCCCOC(=O)C(C)CC` (stereo unspecified): the Potency result is “inactive”.

With `CC1CCCCN1CCCOC(=O)c1ccc(OC2CCCCC2)cc1` (stereo unspecified), the Potency result is “inactive”.

As for `CCC(C)c1cc([N+](=O)[O-])cc([N+](=O)[O-])c1OC(=O)OC(C)C` (stereo unspecified), the Potency entry is “inactive”.

For the compound `COc1cccc(CCc2ccccc2OCC(CN(C)C)OC(=O)CCC(=O)O)c1` (stereo unspecified), the Potency result was “inactive”.

As to `O=C1c2c(O)ccc([N+](=O)[O-])c2C(=O)c2c([N+](=O)[O-])ccc(O)c21`, the Potency was 48.5 µM (active).

Regarding `CC(CN(C)C)CN1c2ccccc2CCc2ccccc21` (stereo unspecified), the Potency result was “inactive”.

Turning to `C=C(c1ccc(C(=O)O)cc1)c1cc2c(cc1C)C(C)(C)CCC2(C)C`, the Potency entry is “inactive”.

Regarding `C=CC(=C)CCC=C(C)C`, the Potency entry was “inactive”.

For `Oc1ccc(-c2ccc(O)cc2)cc1`, the Potency entry was “inactive”.

On to `CNCC[C@H](Oc1cccc2ccccc12)c1cccs1`, for which the Potency result is “inactive”.

On to `CCc1ccc(O)c(C(C)(C)C)c1`, for which the Potency entry is “inactive”.

Turning to `O=C(O)CCn1c2c(c3ccccc31)C[C@H](NS(=O)(=O)c1ccc(F)cc1)CC2`, the Potency entry is “inactive”.

Consider `COC(=O)[C@]1(C)CCC[C@@]2(C)[C@H]1CC=C1C=C(C(C)C)CC[C@@H]12`, for which the Potency entry is “inactive”.

`CC(=O)Nc1ccc(O)cc1`: the Potency result is “inactive”.

For the compound `CCCCCCCCCCCCOC(=O)c1cc(O)c(O)c(O)c1`, the Potency is 61.4 µM (active) and inactive.
